PubChem BioAssay AID1159580 (chemical genetic matrix, 2015)
“And” between values parts separate entries of the source, which are not always exact repeats. Identical values can stand only once. Out of some 5,500 compounds screened, about 2,000 (36%) were called active. Roughly 18% stayed inconclusive and do not appear here. Cut-off read from the data, not from the text of the source: active = normalized growth mostly below about 0.91 (no sharp cut-off); inconclusive = no clear call, values can overlap the other calls; inactive = mostly above about 0.92. Some of the results follow.

Experiment: chemical genetic growth profiling, strain panel (AID 1159580);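 note: tested at 20 µM; growth read once vehicle control cultures reached saturation at 30 °C; 1 = growth at the plate median or of vehicle wells; lower values mean less growth of the strain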
Settings: S. cerevisiae deletion strains, growth OD

Measured: normalized growth

CCCC(C)(COC(N)=O)COC(=O)NC(C)C (stereo unspecified)
inactive: locus YAL021C, strain ccr4, hits give low values 1 | locus YAL026C, strain drs2, hits give low values 0.99 | locus YAL030W, strain snc1, hits give low values 0.98 | locus YAL040C, strain CLN3, hits give low values 0.989 | locus YBL061C, strain skt5, hits give low values 1 | locus YBR009C, strain hhf1, hits give low values 0.983 | locus YBR021W, strain FUR4, hits give low values 0.991 | locus YBR023C, strain chs3, hits give low values 1.01 | locus YBR171W, strain sec66, hits give low values 1 | locus YBR229C, strain ROT2, hits give low values 0.954 | locus YBR231C, strain swc5, hits give low values 1.01 | locus YBR279W, strain paf1, hits give low values 1 | locus YCL011C, strain gbp2, hits give low values 0.996 | locus YCL016C, strain dcc1, hits give low values 0.985 | locus YCL029C, strain bik1, hits give low values 0.977 | locus YCL061C, strain MRC1, hits give low values 1 | locus YCL069W, strain vba3, hits give low values 0.992 | locus YCR088W, strain abp1, hits give low values 0.998 | locus YDL005C, strain med2, hits give low values 1 | locus YDL035C, strain GPR1, hits give low values 0.951 | locus YDL040C, strain nat1, hits give low values 1 | locus YDL074C, strain BRE1, hits give low values 0.974 | locus YDL101C, strain DUN1, hits give low values 0.982 | locus YDL134C, strain PPH21, hits give low values 0.965 | locus YDL185W, strain tfp1, hits give low values 0.945 | locus YDL192W, strain arf1, hits give low values 0.965 | locus YDR001C, strain nth1, hits give low values 0.974 | locus YDR069C, strain doa4, hits give low values 1.01 | locus YDR101C, strain arx1, hits give low values 0.983 | locus YDR137W, strain rgp1, hits give low values 0.966 | locus YDR150W, strain NUM1, hits give low values 0.983 | locus YDR159W, strain sac3, hits give low values 0.986 | locus YDR162C, strain NBP2, hits give low values 0.94 | locus YDR195W, strain ref2 1 | locus YDR297W, strain sur2, hits give low values 0.991 | locus YDR318W, strain mcm21, hits give low values 0.979 | locus YDR334W, strain swr1, hits give low values 0.979 | locus YDR335W, strain msn5, hits give low values 0.989 | locus YDR363W, strain ESC2, hits give low values 0.976 | locus YDR388W, hits give low values 0.979 | locus YDR392W, strain spt3, hits give low values 0.952 | locus YDR502C, strain sam2, hits give low values 0.984 | locus YEL003W, strain gim4, hits give low values 0.986 | locus YEL037C, strain rad23, hits give low values 0.993 | locus YEL061C, strain CIN8 (second series), hits give low values 0.975 | locus YEL061C, strain CIN8, hits give low values 0.982 | locus YER002W, strain NOP16, hits give low values 0.995 | locus YER015W, strain faa2, hits give low values 1.01 | locus YER016W, strain bim1, hits give low values 0.986 | locus YER110C, hits give low values 0.964 | locus YER111C, strain swi4, hits give low values 0.973 | locus YER155C, strain BEM2 (second series), hits give low values 1.04 | locus YER155C, strain BEM2, hits give low values 0.99 | locus YER167W, strain BCK2, hits give low values 0.989 | locus YFR010W, strain ubp6, hits give low values 0.985 | locus YGL078C, strain dbp3, hits give low values 0.981 | locus YGL086W, strain mad1, hits give low values 0.98 | locus YGL167C, strain pmr1, hits give low values 0.991 | locus YGL173C, strain kem1, hits give low values 0.993 | locus YGL227W, strain vid30, hits give low values 0.987 | locus YGL240W, strain doc1, hits give low values 1.02 | locus YGL248W, strain PDE1, hits give low values 0.991 | locus YGL253W, strain hxk2, hits give low values 0.978 | locus YGR078C, strain PAC10, hits give low values 0.988 | locus YGR135W, strain pre9, hits give low values 1 | locus YGR229C, strain SMI1, hits give low values 0.971 | locus YGR252W, strain gcn5, hits give low values 0.989 | locus YHR013C, strain ard1, hits give low values 0.967 | locus YHR027C, strain rpn1, hits give low values 1.01 | locus YHR030C, strain SLT2, hits give low values 0.992 and 0.979 | locus YHR079C, strain IRE1 (second series), hits give low values 0.989 | locus YHR079C, strain IRE1, hits give low values 0.974 | locus YHR094C, strain hxt1, hits give low values 0.969 | locus YHR129C, strain ARP1, hits give low values 0.988 | locus YHR142W, strain chs7, hits give low values 0.982 | locus YHR200W, strain rpn10, hits give low values 0.967 | locus YIL066C, strain RNR3, hits give low values 0.975 | locus YIL073C, strain SPO22, hits give low values 0.981 | locus YIL125W, strain kgd1, hits give low values 0.969 | locus YIR030C, strain dcg1, hits give low values 0.978 | locus YJL092W, strain hpr5, hits give low values 0.988 | locus YJL095W, strain BCK1 (second series), hits give low values 0.998 | locus YJL095W, strain BCK1, hits give low values 1.02 and 0.977 | locus YJL115W, strain asf1, hits give low values 0.962 | locus YJL129C, strain trk1, hits give low values 0.983 | locus YJL134W, strain LCB3, hits give low values 0.976 | locus YJL154C, strain vps35, hits give low values 0.992 | locus YJL164C, strain tpk1, hits give low values 0.966 | locus YJL166W, strain qcr8, hits give low values 1.01 | locus YJL168C, strain set2, hits give low values 0.981 | locus YJL187C, strain SWE1 (second series), hits give low values 0.987 | locus YJR043C, strain POL32, hits give low values 0.965 | locus YJR066W, strain TOR1, hits give low values 0.965 | locus YJR075W, strain HOC1, hits give low values 0.997 | locus YKL009W, strain mrt4, hits give low values 1.03 | locus YKL068W, hits give low values 0.971 | locus YKL085W, strain MDH1 (second series), hits give low values 0.982 | locus YKL085W, strain MDH1, hits give low values 0.982 | locus YKL160W, strain elf1, hits give low values 1 | locus YKR001C, strain vps1, hits give low values 0.97 | locus YKR026C, strain gcn3, hits give low values 0.989 | locus YKR091W, strain srl3, hits give low values 0.97 | locus YLL001W, strain dnm1, hits give low values 1.02 | locus YLL026W, hits give low values 1 | locus YLL041C, strain sdh2, hits give low values 1.01 | locus YLR027C, strain aat2, hits give low values 0.993 | locus YLR039C, strain RIC1, hits give low values 0.974 | locus YLR058C, strain SHM2, hits give low values 0.978 | locus YLR102C, strain apc9, hits give low values 0.982 | locus YLR113W, strain HOG1, hits give low values 0.978 | locus YLR221C, strain rsa3, hits give low values 1.01 | locus YLR258W, strain gsy2, hits give low values 0.986 | locus YLR262C, strain YPT6 (second series), hits give low values 0.991 | locus YLR262C, strain YPT6, hits give low values 0.911 | locus YLR268W, strain sec22, hits give low values 0.969 | locus YLR320W, strain mms22, hits give low values 0.985 | locus YLR330W, strain CHS5, hits give low values 0.985 | locus YLR342W, strain FKS1 (second series), hits give low values 0.995 | locus YLR342W, strain FKS1, hits give low values 1.02 | locus YLR357W, strain rsc2, hits give low values 0.949 | locus YLR370C, strain arc18, hits give low values 1.01 | locus YLR371W, strain rom2, hits give low values 0.959 | locus YLR384C, strain iki3, hits give low values 1 | locus YLR418C, strain cdc73, hits give low values 1.01 | locus YML016C, strain PPZ1, hits give low values 0.986 | locus YML032C, strain rad52, hits give low values 0.97 | locus YML120C, strain ndi1, hits give low values 1 | locus YML124C, strain tub3, hits give low values 0.986 | locus YMR058W, strain fet3, hits give low values 0.973 | locus YMR078C, strain ctf18, hits give low values 0.964 | locus YMR125W, strain sto1, hits give low values 0.975 | locus YMR129W, hits give low values 0.985 | locus YMR205C, strain PFK2, hits give low values 1 | locus YMR223W, strain ubp8, hits give low values 1 | locus YMR231W, strain pep5, hits give low values 0.999 | locus YMR263W, strain SAP30, hits give low values 0.99 | locus YMR307W, strain GAS1, hits give low values 0.942 | locus YNL067W, strain RPL9B, hits give low values 0.992 | locus YNL071W, strain lat1, hits give low values 1 | locus YNL128W, strain TEP1, hits give low values 0.97 | locus YNL153C, strain GIM3, hits give low values 0.995 | locus YNL175C, strain NOP13, hits give low values 0.988 | locus YNL183C, strain NPR1, hits give low values 0.925 | locus YNL197C, strain WHI3, hits give low values 0.95 | locus YNL209W, strain ssb2, hits give low values 0.983 | locus YNL224C, strain SQS1, hits give low values 0.996 | locus YNL233W, strain BNI4, hits give low values 1 | locus YNL248C, strain rpa49, hits give low values 0.921 | locus YNL250W, strain rad50, hits give low values 0.961 | locus YNL271C, strain bni1, hits give low values 0.979 | locus YNL298W, strain CLA4, hits give low values 0.972 | locus YNL307C, strain MCK1, hits give low values 0.979 | locus YNL322C, strain KRE1 (second series), hits give low values 1.01 | locus YNL322C, strain KRE1, hits give low values 0.995 | locus YNR049C, strain mso1, hits give low values 0.986 | locus YNR052C, strain pop2, hits give low values 0.974 | locus YOL012C, strain htz1 1.03 | locus YOL147C, strain pex11, hits give low values 0.991 | locus YOR001W, strain rrp6, hits give low values 1.02 | locus YOR061W, strain CKA2, hits give low values 0.962 | locus YOR069W, strain VPS5, hits give low values 0.984 | locus YOR070C, strain gyp1, hits give low values 0.992 | locus YOR080W, strain dia2, hits give low values 1.01 | locus YOR083W, strain WHI5 (second series), hits give low values 0.975 | locus YOR083W, strain WHI5, hits give low values 1.03 | locus YOR106W, strain vam3, hits give low values 1.02 | locus YOR136W, strain idh2, hits give low values 0.973 | locus YOR144C, strain elg1, hits give low values 0.984 | locus YOR184W, strain ser1, hits give low values 0.965 | locus YOR231W, strain MKK1, hits give low values 0.981 | locus YOR265W, strain rbl2, hits give low values 1 | locus YOR270C, strain vph1, hits give low values 0.968 | locus YOR290C, strain snf2, hits give low values 0.982 | locus YOR316C, strain cot1, hits give low values 0.948 | locus YPL051W, strain arl3, hits give low values 1.02 | locus YPL055C, strain LGE1, hits give low values 0.988 | locus YPL078C, strain atp4, hits give low values 1.01 | locus YPL106C, strain sse1, hits give low values 0.984 | locus YPL240C, strain hsp82, hits give low values 1 | locus YPL241C, strain CIN2, hits give low values 0.999 | locus YPL256C, strain CLN2, hits give low values 0.965 | locus YPR119W, strain clb2, hits give low values 0.977 | locus YPR141C, strain kar3, hits give low values 0.956 | locus YPR163C, strain tif3, hits give low values 0.975 | locus YPR167C, strain met16, hits give low values 0.985 | strain wtn01, hits give low values 0.996
